Assay outcomes (PubChem BioAssay)
Only some compounds are listed: those with a hit (about 1.8% of all), similar ones and a draw of the others.
S1P2 blocker: S1P2 (human) receptor antagonism; cell-based S1P2 antagonist assay, inhibition at 5 uM; actives 0.21% (n = 97,000); inhibition, % at 5 µM; O95136; in the data active = inhibition above about 45%;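 also: CRE beta-lactamase reporter cells expressing human S1P2 stimulated with S1P; 0% = agonist at EC80 alone and 100% = agonist plus reference antagonist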
GALR2 antag: GALR2 (human) receptor antagonism. GALR2-expressing cells, antagonist mode. AID 828. inhibition, % at 4 µM. actives 0.39% (n = 140,000); in the data active = inhibition above about 27%;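 also: cells stimulated with galanin 1-16 at roughly its EC80; 0% = agonist challenge control and 100% = basal control without agonist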
Target sequence (O43603 whole entry, looked up): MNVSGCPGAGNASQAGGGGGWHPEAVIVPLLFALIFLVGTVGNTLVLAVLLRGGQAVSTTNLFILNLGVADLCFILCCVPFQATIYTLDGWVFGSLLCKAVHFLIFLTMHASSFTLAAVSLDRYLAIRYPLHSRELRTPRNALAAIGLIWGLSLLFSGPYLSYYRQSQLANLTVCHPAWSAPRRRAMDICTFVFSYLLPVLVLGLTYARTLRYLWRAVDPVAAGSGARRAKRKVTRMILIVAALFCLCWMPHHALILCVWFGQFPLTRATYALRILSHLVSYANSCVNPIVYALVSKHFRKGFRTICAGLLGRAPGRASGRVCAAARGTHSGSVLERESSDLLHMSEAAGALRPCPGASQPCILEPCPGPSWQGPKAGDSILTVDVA
MRP1 act: MRP-1 activation; H69AR cells + doxorubicin, viability rescue, CellTiter-Glo; viability increase, % at 10 µM; actives 0.61% (n = 140,000);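 active = viability gain under doxorubicin at or above a set limit, the compound median plus 3 SD, cut at about 4.7% in these data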;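 also: MRP-1 overexpressing cells given doxorubicin 25 µM after compound pretreatment; 18-22 h compound pretreatment then 72 h with doxorubicin before readout; 0% = doxorubicin-only wells and 100% = vehicle-treated cells without doxorubicin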
S1P2 agonist: agonists of human S1P2 receptor | S1P2-expressing cell line, agonist reporter read-out | activation, % at 4.5 µM | actives 0.46% (n = 97,000); in the data active = activation above about 16%;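 also: 0% = vehicle low control and 100% = maximal reference agonist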
MRP resist rev: compounds reversing MRP-mediated drug resistance | H69AR cells + 2 uM doxorubicin, CellTiter-Glo, 72 h | differential viability (reversal), % at 10 µM | actives 0.04% (n = 85,000);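 active = viability drop by adding the cancer drug above about 55%, with treated viability meeting a 40% cutoff, limit read from the data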;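 also: viability without doxorubicin minus viability with 2 µM doxorubicin for each compound; larger differential means the compound sensitizes cells more to doxorubicin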
GALR2 ag: activates the human galanin receptor 2. O43603. GALR2-expressing cells, agonist activation read-out. activation, % (test concentration not listed). actives 0.48% (n = 140,000). AID 803; in the data active = activation above about 5%, passing the limit was not always enough;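 also: 0% = vehicle buffer wells and 100% = reference agonist at full effect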
* hit, by the source's call; · = no result given.

SMILES	S1P2 blocker	GALR2 antag	MRP1 act	S1P2 agonist	MRP resist rev	GALR2 ag
CC1(C)O[C@@H]2C[C@H]3[C@@H]4C[C@H](F)C5=CC(=O)C=C[C@]5(C)[C@@]4(F)[C@@H](O)C[C@]3(C)[C@]2(C(=O)CO)O1	·	4	4	·	4	1
Cc1ccc(NC(=O)CCSc2nnnn2-c2ccc3c(c2)OCO3)cc1C	11	10	6.2*	0	14	-3
CCCCCCNc1c(C(=O)OCC)c(=O)[nH]c2ccccc12	·	15	-3	·	9	-2
CCCc1nc(Cl)c(C#N)c2c1CCCC2	·	-3	-2	·	·	-1
COc1ccc(/C=N/n2cnnc2SCCO)cc1OC	-29	-21	0	19*	·	0
COc1cccc(C2CC(c3ccccc3OC)n3ncnc3N2)c1 (stereo not drawn)	14	4	-4	-3	-42	0
N#Cc1cc2c(nc1SCc1ccc(Cl)cc1)CCCC2	-1	4	6.8*	-2	7	-2
Cc1ccc(NC(=S)NCCc2ccc(S(N)(=O)=O)cc2)c(C)c1	13	-5	·	102*	·	0
O=C(CSCc1ccc(Cl)cc1)N/N=C/c1ccccc1	-3	4	4.8*	-4	·	-2
CCCn1cnc2c(sc3nc4c(cc32)CSC(C)(C)C4)c1=O	11	3	1	-5	·	-1
c1ccc(-c2nn3c(C4CCCCC4)nnc3s2)cc1	-22	-3	0	1	-4	0
CCN(CC)c1ccc(C(=O)OCc2cc(=O)oc3cc(O)ccc23)cc1	-6	-1	-7	-4	·	1
COc1ccc(N2CCn3c2nc2c3c(=O)n(CCCc3ccccc3)c(=O)n2C)c(OC)c1	58*	0	2	-4	31	-1
O=C(NC1CCCCCC1)c1c(F)c(F)c(F)c(F)c1F	·	17	-5	·	-10	-1
COc1cc(NC(=O)c2ccc(Br)o2)ccc1NC(=O)C(C)C	-2	-2	2	-3	-12	0
Cc1cccc(N2C(=O)CC(NNc3nc4ccccc4s3)C2=O)c1 (stereo not drawn)	·	3	4.7*	·	·	0
O=C1N/C(=C/c2ccc(N3CCCC3)cc2)C(=O)N1c1ccccc1	·	16	-5	·	·	2
Cn1c(Sc2ccc(Cl)cc2)c(C=O)c2ccccc21	25	6	-7	-10	·	-3
Nc1ccccc1-c1nnc(-c2ccc(-c3ccccc3)cc2)o1	-7	-7	-1	20*	·	4
C=CCNC(=S)NNC(=O)COc1ccc(Br)cc1	·	1	6.4*	·	·	0
O=C(CCCN1C(=O)c2cccc3cccc(c23)C1=O)N1CCc2ccccc2C1	2	1	-2	-2	2	-1
O=C1CC(c2ccc(S(=O)(=O)NCc3ccncc3)cc2)CN1 (stereo not drawn)	14	7	0	0	8	-3
COC(=O)c1ccccc1NC(=O)CC#N	·	11	1	·	2	-1
COc1ccc(Nc2nnc(Cc3ccc(Cl)cc3)c(=O)[nH]2)c(OC)c1	·	14	7.0*	·	2	-1
COc1ccc(OCC(O)Cn2c(=N)n(Cc3ccccc3)c3ccccc32)cc1 (stereo not drawn)	46	29*	-7	-10	-8	-2
SMILES	S1P2 blocker	GALR2 antag	MRP1 act	S1P2 agonist	MRP resist rev	GALR2 ag
N#Cc1ccc(N2C(=O)[C@@H]3C(C(=O)c4ccc5ccccc5n4)=NN[C@@H]3C2=O)cc1	·	-5	9.3*	·	·	-2
Cc1ccc(Cn2ccc(NC(=O)c3noc4c3CCCCC4)n2)cc1	·	-4	4.7*	·	0	-1
N#Cc1c(-c2ccccc2)[nH]c(=S)[nH]c1=O	-13	2	4.7*	-4	23	-3
CCN1CN=C(NS(=O)(=O)c2ccc(C)cc2)NC1	0	-3	0	-4	1	-2
O=C1CC(c2nc3ccccc3[nH]2)CN1c1cccc(C(F)(F)F)c1 (stereo not drawn)	·	-10	7.7*	·	6	0
COc1ccc(NC(=O)c2cccs2)cc1	1	19	-1	-5	5	-2
O=C(Nc1cc(N2CCOCC2)ncn1)c1ccccc1	19	-20	0	-5	13	-1
CON/C=C(\C=Nc1ccc(F)cc1)c1ncc(C(F)(F)F)cc1Cl	63*	-3	-1	-9	·	-3
Cc1ccc(OCCCCn2ccnc2)c(Cl)c1	0	-3	1	-5	0	-3
O=C1Nc2ccc(Cl)cc2/C1=C/C1CC=CCC1 (stereo not drawn)	·	2	-5	·	·	5.0*
